Where “and” joins values, the source holds several entries; their conditions need not be identical. Equal entries are not always repeated. A structure can be active in one record and inactive in another. Calls of active or inactive are those of the source. The calls were made as follows: active = hit-call score of the fitted dose curve at least 0.9, where 1 is the maximum; inactive = score below 0.9.
Experiment: BSK_3C_SRB: Viability Assessment in the BioMAP Diversity Plus: 3C Assay (AID 2283023);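 also: fitted both ways against DMSO so a hit may be signal rise or drop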
Details: primary human endothelial cells (HUVEC)
Protocol: BSK_3C is a cell-based, multiplexed-readout assay that uses umbilical vein endothelium, a human vascular primary cell, with measurements taken at 24 hours after chemical dosing in a 96-well plate.BSK_3C_SRB is an assay component measured in the BSK_3C assay. It measures 0.1% sulforhodamine related to cell death using Sulforhodamine staining technology.Data from the assay component BSK_3C_SRB was analyzed into 1 assay endpoint. This assay endpoint, BSK_3C_SRB, was analyzed with bidirectional fitting relative to DMSO as the negative control and baseline of activity. Using a type of viability reporter, gain or loss-of-signal activity can be used to understand changes in the signaling. Furthermore, this assay endpoint can be referred to as a primary readout, because this assay has produced multiple assay endpoints where this one serves a signaling function. To generalize the intended target to other relatable targets, this assay endpoint is annotated to the cell morphology intended target family, where the subfamily is cell conformation.
The levels of cell surface (or secreted, indicated by the prefix "s") biomarker endpoints were measured by ELISA. Overt cytotoxicity to cells in confluent adherent cultures (all systems other than the BT system) was assessed by measuring total protein levels using sulforhodamine B (SRB) staining in parallel cultures at the time of biomarker measurements, indicated as SRB endpoints. For proliferation assays for adherent cell types, individual cell types are cultured at sub-confluence and relative cell numbers quantified by SRB staining at time points optimized for each system (48 h: 3C and CASM3C systems; 72 h: BT and HDF3CGF systems; 96 h: SAg system). SRB was performed by staining cells with 0.1% SRB after fixation with 10% TCA and reading wells at 560 nm.Viability and proliferation of PBMC (T cells) was quantified by Alamar Blue reduction for the SAg and BT systems. For PBMC viability (referred to as PBMC Cytotoxicity within the assay endpoint names), cells were plated (75,000/well in a 96-well plate) and then chemical samples added for 1 h before addition of activators, SEB and TSST-1 (20 ng/mL final concentration each). Cells were incubated for 90 h. Then, Alamar Blue (20 uL/well) (Invitrogen, Cat DAL1100) was added for 6 h, and the plates were read with a fluorescence microplate reader at 546/580 nm (excitation/emission). For PBMC proliferation, cells were plated and activated as above but incubated for only 16 h prior to addition of Alamar Blue. Plates were read after 6 h.
For `CCCCOC(=O)[C@@H](C)Oc1ccc(Oc2ccc(C(F)(F)F)cn2)cc1`, the outcome was “inactive”.
For `c1ccc2[nH]c(-c3cscn3)nc2c1`, the outcome was “inactive”.
In the case of `COc1c(Cl)ccc(Cl)c1C(=O)O`, the outcome is reported as “inactive”.
For `COCCO`, the outcome was “inactive”.
With `C=CCOC(Cn1ccnc1)c1ccc(Cl)cc1Cl` (stereo not given) the outcome was “inactive”.
In the case of `CCC(C)OC(=O)N1CCCCC1CCO` (stereo not given), the outcome is reported as “inactive”.
With `C#C[C@]1(O)CC[C@H]2[C@@H]3CCC4=CC(=O)CC[C@@H]4[C@H]3CC[C@@]21CC` the outcome was “inactive”.
In the case of `O=C(O)c1ccccc1`, the outcome is reported as “inactive”.
In the case of `O=C(c1ccc(O)cc1O)c1ccc(O)cc1O`, the outcome is reported as “inactive”.
In the case of `CC(=O)[C@H]1CC[C@H]2[C@@H]3CCC4=CC(=O)CC[C@]4(C)[C@H]3CC[C@]12C`, the AC50 is reported as 6.1 µM (active).
With `CC(=O)S[C@@H]1CC2=CC(=O)CC[C@]2(C)[C@H]2CC[C@@]3(C)[C@@H](CC[C@@]34CCC(=O)O4)[C@H]12` the AC50 was 25.7 µM (active).
With `COC(=O)c1ccc(CNS(C)(=O)=O)cc1S(=O)(=O)NC(=O)Nc1nc(OC)cc(OC)n1` the outcome was “inactive”.
With `CCCCC(CC)CN1C(=O)C2C3C=CC(C3)C2C1=O` (stereo not given) the AC50 was 16.9 µM (active).
In the case of `CCNc1nc(N)nc(Cl)n1`, the outcome is reported as “inactive”.
For `COc1nc(C)nc(NC(=O)NS(=O)(=O)c2ccccc2OCCCl)n1`, the outcome was “inactive”.
For `N#CSCSc1nc2ccccc2s1`, the AC50 was 5.31 µM (active) and 5.24 µM (active).
In the case of `CCOC(=O)C(C)Oc1ccc(Oc2nc3ccc(Cl)cc3o2)cc1` (stereo not given), the outcome is reported as “inactive”.
For `CC1(C)C(C=C(Cl)Cl)C1C(=O)OCc1cccc(Oc2ccccc2)c1` (stereo not given), the AC50 was 6.15 µM (active).
For `CSC(=O)c1cccc2nnsc12`, the outcome was “inactive”.
For `CCN(CC)C(=O)c1cccc(C)c1`, the outcome was “inactive”.
For `OB(O)O`, the outcome was “inactive”.
With `CCOC(=O)c1ccc(O)cc1` the outcome was “inactive”.
In the case of `CCSC(=O)N(CC(C)C)CC(C)C`, the outcome is reported as “inactive”.
In the case of `CCCOC(=O)NCCCN(C)C`, the outcome is reported as “inactive”.
With `C[C@]12CC[C@@H]3c4ccc(O)cc4C[C@@H](CCCCCCCCCS(=O)CCCC(F)(F)C(F)(F)F)[C@H]3[C@@H]1CC[C@@H]2O` (stereo not given in full) the AC50 was 3.51 µM (active).
With `O=C(O)C1(C(=O)Nc2ccc(Cl)cc2Cl)CC1` the outcome was “inactive”.
For `N[C@@H](Cc1cc(I)c(Oc2ccc(O)c(I)c2)c(I)c1)C(=O)O`, the outcome was “inactive”.
With `CC(C)(c1ccc(O)cc1)c1ccc(O)cc1` the AC50 was 14.2 µM (active) and the outcome was “inactive”.
For `CCCCCOC(=O)COc1cc(N2C(=O)C3=C(CCCC3)C2=O)c(F)cc1Cl`, the outcome was “inactive”.
In the case of `CCCCOC(=O)C(C)Oc1ccc(Oc2ccc(C(F)(F)F)cn2)cc1` (stereo not given), the outcome is reported as “inactive”.
In the case of `CCCN(CCC)C(=O)SCC`, the outcome is reported as “inactive”.
With `CCOC(=O)C(C)Oc1ccc(Oc2cnc3cc(Cl)ccc3n2)cc1` (stereo not given) the outcome was “inactive”.
In the case of `C#CCOC(=O)[C@@H](C)Oc1ccc(Oc2ncc(Cl)cc2F)cc1`, the outcome is reported as “inactive”.
In the case of `COC(=O)c1c(Cl)nn(C)c1S(=O)(=O)NC(=O)Nc1nc(OC)cc(OC)n1`, the outcome is reported as “inactive”.
For `COC(=O)c1ccccc1S(=O)(=O)NC(=O)Nc1nc(OC(F)F)cc(OC(F)F)n1`, the outcome was “inactive”.
With `CCC(O)=C1C(=O)CC(C(=O)O)CC1=O` (stereo not given) the outcome was “inactive”.
With `CCOC(=O)[C@H](C)Oc1ccc(Oc2nc3ccc(Cl)cc3o2)cc1` the outcome was “inactive”.
With `S=C(S)NCCNC(=S)S.[Mn+2].[S-]C([S-])=NCCN=C([S-])[S-].[Zn+2]` the outcome was “inactive”.
In the case of `CCCCOCCOCCOCc1cc2c(cc1CCC)OCO2`, the AC50 is reported as 21 µM (active).
